Sampled rows, rich in hits. Any-hit rate of the full collection: about 21%.
Pf growth 96h – P. falciparum growth inhibition at 96 hour, primary screen for plastid delayed-death inhibitors. 320,000 tested, 6.9% active. P. falciparum luciferase reporter growth, 96 h. AID 504834. Potency, µM (series often up to 28.7 µM), for inactives: at the highest dose activity change, negative = inhibition, most hits filed as inhibitors; note: potency is the fitted concentration of half-maximal effect; % is set by controls: 0 for no effect and ±100 for the full control effect
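Cell-based qHTS: luciferase-tagged P. falciparum in erythrocytes (2% hematocrit, 0.05% parasitemia final) incubated with compounds for 96 hours, 37 C, 5% CO2; luciferase detection reagent then added and luminescence measured.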
Shiga toxin inh – blocks Shiga toxin action in Vero cells; inhibition, % at 38.7 µM; Vero cells, Shiga toxin protein synthesis inhibition reporter; 290,000 tested, 9.2% active; in the data active = inhibition mostly above about 28%, no sharp cut-off; inactive = mostly below about 43%; note: 0% is about no effect
Cycloheximide cs – counter-screen hit for Shiga toxin inhibitors, cycloheximide; cell reporter, cycloheximide protein synthesis inhibition counterscreen; max response, %; 300,000 tested, 12% active; in the data active = max response mostly above about 13%, no sharp cut-off; inactive = mostly below about 14%; note: read at 38.3 µM for the half of the compounds with a filed dose; 0% is about no effect
Pf growth 48h – P. falciparum growth inhibition at 48 hours (one generation); Potency, µM (titrated, usually from 28.7 µM), for the others: at the top dose activity change, negative = inhibition, actives largely listed as inhibitors; AID 504832; P. falciparum luciferase growth in erythrocytes, 48 h; 310,000 tested, 5.9% active; note: potency is the fitted concentration of half-maximal effect; % is set by controls: 0 for no effect and ±100 for the full control effect
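Luciferase-expressing P. falciparum in infected erythrocytes (2% hematocrit, 0.1% parasitemia final) in RPMI 1640/0.5% Albumax were exposed to compound for 48 hours at 37 C, 5% CO2; growth read as luminescence.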
Numbers without * were called inactive. Unless noted, calls come from the whole dose curve; as a rule, active = well fitted inhibition curve with a large enough effect; inconclusive = small, poorly fitted or top-dose-only effect, or another doubt; inactive = no such curve, though single readings can be large or run the other way.

How did Cc1onc(C(=O)NC(C)c2ccccc2)c1[N+](=O)[O-] (configuration not stated) do in these assays?
Pf growth 96h: -6%; Shiga toxin inh: -11; Cycloheximide cs: 7; Pf growth 48h: -5%

What do the screens show for `O=[N+]([O-])c1ccc(Nc2ccc3ccccc3c2)nc1`?
Pf growth 96h: inconclusive; Shiga toxin inh: 89*; Cycloheximide cs: 45*; Pf growth 48h: -93%

How did Cc1cccc(-n2cc(-c3ccc([N+](=O)[O-])cc3)[nH]c2=S)c1 do in these assays?
Pf growth 96h: 8%; Shiga toxin inh: 105*; Cycloheximide cs: 24*; Pf growth 48h: 41%

What do the screens show for `CCOc1ccc(-c2[nH]ncc2-c2csc(C)n2)c(O)c1`?
Pf growth 96h: -6%; Shiga toxin inh: -20; Cycloheximide cs: 2; Pf growth 48h: -3%

Results for OCCN(Cc1ccccc1)Cc1ccc(F)c(F)c1 ?
Pf growth 96h: -8%; Shiga toxin inh: -28; Cycloheximide cs: -3; Pf growth 48h: -1%

What do the screens show for `O=C(Nc1cccc(S(=O)(=O)N2CCOCC2)c1)c1cc2ccccc2o1`?
Pf growth 96h: -28%; Shiga toxin inh: 1; Cycloheximide cs: 1; Pf growth 48h: 37%

What do the screens show for `O=C(Nc1ccc2c(c1)OCO2)c1ccc[n+]([O-])c1`?
Pf growth 96h: 104%; Shiga toxin inh: 58; Cycloheximide cs: 8; Pf growth 48h: 53%

What do the screens show for `CCOc1ccc(C(=O)NC(=S)Nc2cccnc2)cc1`?
Pf growth 96h: 2%; Shiga toxin inh: 0; Cycloheximide cs: 30*; Pf growth 48h: 89%

What do the screens show for `Cc1ccc(O)c(/C=N/NC(=O)c2[nH]ncc2Br)c1`?
Pf growth 96h: inconclusive; Shiga toxin inh: 59*; Cycloheximide cs: 34*; Pf growth 48h: -63%

How did Cc1ccc(S[C@@H](CCN2CC[C@H](C(C)(C)C)CCC2=O)c2ccccc2)cc1 do in these assays?
Pf growth 96h: inconclusive; Shiga toxin inh: 9; Cycloheximide cs: 3; Pf growth 48h: inconclusive

Results for COc1cc(Cl)ccc1OCc1cc(C(=O)N[C@H]2CCCCNC2=O)no1 ?
Pf growth 96h: 19%; Shiga toxin inh: 62*; Cycloheximide cs: 36*; Pf growth 48h: 16%

What do the screens show for `CC(=O)c1cnc2nc(SCc3cccc(C)c3)nn2c1C`?
Pf growth 96h: 175%; Shiga toxin inh: 9; Cycloheximide cs: 9.4*; Pf growth 48h: 159%

Results for CCCS(=O)(=O)N1CCC(C(=O)NCCCOCC)CC1 ?
Pf growth 96h: 15µM*; Shiga toxin inh: 6; Cycloheximide cs: -4; Pf growth 48h: 40%

How did O=C1C=C(c2ccc3c(c2)OCCO3)C[C@@H](c2ccc(F)cc2)C1 do in these assays?
Pf growth 96h: inconclusive; Pf growth 48h: -19%

Results for Cc1ccc2nc(NC(=O)c3ccc4ncsc4c3)sc2c1 ?
Pf growth 96h: 89%; Shiga toxin inh: 60*; Cycloheximide cs: 33*; Pf growth 48h: 14%

How did CCC(=O)c1cn(CC(=O)Nc2ccc(OC)cc2)c2ccccc12 do in these assays?
Pf growth 96h: 3%; Shiga toxin inh: -4; Cycloheximide cs: -4; Pf growth 48h: 26%

Results for CNC(=S)N(CCc1ccc(OC)c(OC)c1)C1CC(=O)N(c2ccccc2)C1=O (configuration not stated) ?
Pf growth 96h: -2%; Shiga toxin inh: 7; Cycloheximide cs: 7; Pf growth 48h: inconclusive

How did O=C(NCc1ccccc1)c1noc2c1CCCCC2 do in these assays?
Pf growth 96h: 9.3µM*; Shiga toxin inh: 84*; Cycloheximide cs: 46*; Pf growth 48h: 154%

Results for O=C(O)C1CC(=O)N(CCc2c[nH]c3ccccc23)C1 (configuration not stated) ?
Pf growth 96h: 0%; Shiga toxin inh: -6; Cycloheximide cs: -3; Pf growth 48h: 19%

What do the screens show for `CCCc1nnc(SCC(=O)Nc2nnc(CC)s2)n1CC1CCCO1` (configuration not stated)?
Pf growth 96h: 51%; Shiga toxin inh: -7; Cycloheximide cs: -5; Pf growth 48h: 4%

How did COc1cc(CNCCO)ccc1OCCc1ccccc1 do in these assays?
Pf growth 96h: 8%; Shiga toxin inh: 11; Cycloheximide cs: 13*; Pf growth 48h: -19%

Results for O=C1CN(C(=O)CSc2nc3ccccc3c(=O)n2Cc2ccc(F)cc2)c2ccccc2N1 ?
Pf growth 96h: 2.6µM*; Shiga toxin inh: -12; Cycloheximide cs: -5; Pf growth 48h: 12µM*

What do the screens show for `CC(NC(=O)c1cnc2ccccc2n1)c1ccccc1` (configuration not stated)?
Pf growth 96h: -28%; Shiga toxin inh: 41; Cycloheximide cs: 23*; Pf growth 48h: inconclusive

Source: PubChem
